Our source for the outcome and AC50 values is PubChem BioAssay (EPA / NIEHS).

Records with an inconclusive call do not appear. Calls of active or inactive are those of the source. How the source made its calls, unless noted: active means hit-call score of the fitted dose curve at least 0.9, where 1 is the maximum; inactive means score below 0.9.

The nature of assay [1]: CCTE_Harrill_HTTr_Viability_MCF7: CCTE's 6-hour Cell Viability Assessment for the High-Throughput Transcriptomics (HTTr) Platform, in MCF-7 cells cultured in DMEM + 10% fetal bovine serum, Harrill Lab (AID 2284010). The gist of the method: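 Membrane integrity was scored by high-content imaging of propidium iodide dye exclusion after a 6 h exposure across an eight-point dilution series. Data were fitted bidirectionally relative to DMSO as negative control and baseline.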

Assay [2] in a line: CCTE_Harrill_HTTr_Apoptosis_MCF7: CCTE's 6-hour Apoptosis Assessment for the High-Throughput Transcriptomics (HTTr) Platform, in MCF-7 cells cultured in DMEM + 10% fetal bovine serum, Harrill Lab (AID 2284011). The gist of the method: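 High-content imaging of CellEvent Caspase 3/7 Green signal follows a six-hour exposure, with eight concentrations per chemical. MCF-7 cells grown in DMEM plus 10% fetal bovine serum; activity fitted in both directions against DMSO.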

Assay [3] can be described thus: CCTE_Shafer_MEA_acute_spike_number: CCTE's Neural Acute Assay for Total Number of Spikes, Shafer Lab (AID 2284008).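 On AC50: curve fitted for decrease in spike count so AC50 reflects inhibitors.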 The method in brief: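 Total spike count from 40 min recordings before and during compound exposure (0.03-40 uM), given as per-well percent change. Cortical cultures from rat, DIV 13 or 15, 37 C; adaptive detection threshold 8x rms noise.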
Assay [4] in a line: CCTE_Shafer_MEA_acute_firing_rate_mean: CCTE's Neural Acute Assay for Mean Firing Rate, Shafer Lab (AID 2284009).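 Further: analyzed for loss of signal so actives lower firing rate relative to DMSO.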 The method in brief:
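Read-out: well-mean spike rate (spikes/recording length/electrodes), % change from 40 min pre-dose baseline to 40 min with compound. Rat cortical cultures, DIV 13 or 15, 37 C; 0.03-40 uM; DMSO as negative control.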

A short description of assay [5]: CCTE_Harrill_HTTr_CellCount_MCF7: CCTE's Cell Proliferation Assessment for the High-Throughput Transcriptomics (HTTr) Platform, Harrill Lab (AID 2284012; active means hit-call score of the fitted dose curve at least 0.9, where 1 is the maximum;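 further: cells exposed to compound for six hours; intended direction is loss of nuclei count meaning fewer cells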). The gist of the method:
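MCF-7 cells were exposed for 6 h to an eight-point dilution series; Hoechst-labeled nuclei were counted by high content imaging. Curves were fitted bidirectionally against DMSO as negative control and baseline, with signal loss indicating reduced cell count.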

Assay [6] can be described thus: CCTE_Shafer_MEA_acute_burst_number: CCTE's Neural Acute Assay for Single-Electrode Bursts, Shafer Lab (AID 2284013). The method in brief:
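Rat cortical cultures, DIV 13/15; 40 min baseline, then 40 min with compound 0.03-40 uM, 37 C. Spikes: 300-5000 Hz band-pass, threshold 8x rms noise. Readout = % change in single-electrode bursts vs baseline, loss-of-signal fit.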

Assay [7] can be described thus: CCTE_Simmons_MITO_max_resp_rate: CCTE's HepG2 Seahorse XF Respirometric Screening Assay at Maximal Respiratory State [uncoupled], Simmons Lab (AID 2284002). The settings on record: actives raise or lower the signal. The method in brief:
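Maximal (FCCP-uncoupled) respiration rate in HepG2, from Seahorse kinetic OCR over 72 min at 6 min cycles. Compounds at 125 nM–100 uM final, 7 points, three biological replicates; both directions fit relative to DMSO.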

Assay [8] in a line: CCTE_Simmons_MITO_inhib_resp_rate: CCTE's HepG2 Seahorse XF Respirometric Screening Assay at Inhibited Respiratory State [full ETC block], Simmons Lab (AID 2284006). Conditions: actives raise or lower the signal. The gist of the method:
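HepG2 cells on Seahorse XF96; oxygen consumption measured after test compound, then FCCP, then rotenone/antimycin A injections over 72 min. Test chemicals at 7 concentrations, 125 nM–100 uM final. OCR fitted bidirectionally versus DMSO.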

Assay [9] is described as follows: CCTE_Simmons_MITO_viability: CellTiter-Glo Viability Assessment for CCTE's HepG2 Seahorse XF Respirometric Screening Assay [post-hoc], Simmons Lab (AID 2284007; active means hit-call score of the fitted dose curve at least 0.9, where 1 is the maximum). The gist of the method:
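HepG2 cells from the Seahorse XF respirometry run were exposed 90 min to a 7-point series, 125 nM–100 uM final, DMSO vehicle; ATP content then read by luciferase luminescence. Three biological replicates, technical singles; loss of signal fitted versus DMSO.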
For orientation: Cellular ATP, detected with luciferase, serves as a proxy for viable cell number.

On to `CN(C1CCCCC1)C1CCCCC1`, for which the outcome in assay [1] and in [2] was inactive.
A word on the AC50: it is the concentration giving half of the maximal activity seen. In the case of `CCCCOC(=O)COC(=O)c1ccccc1C(=O)OCCCC`, the figures for the AC50 in assay [3], in assay [4] and in assay [6] were 19.6 nM (active), 19.6 nM (active) and 10.5 nM (active), respectively. Also, the outcome in [1], in assay [2] and in [5] was inactive.
In the case of `COC(=O)c1cc(Oc2ccc(Cl)cc2Cl)ccc1[N+](=O)[O-]`, the result in assay [1] and in assay [2] was inactive.
`CC(C)[C@@H](Nc1ccc(C(F)(F)F)cc1Cl)C(=O)OC(C#N)c1cccc(Oc2ccccc2)c1` (stereo not given in full): the concentration at half-maximal activity (AC50) in assay [3] was 936 nM (active); in assay [4] it was 1250 nM (active). Also, the outcome in [1], in [2] and in [6] was inactive.
As for `CCOP(=O)(OCC)OC(=CCl)c1ccc(Cl)cc1Cl`, the result in assay [1] and in assay [2] was inactive.
On to `CCCCCCCCCCCCc1cccc(S(=O)(=O)O)c1`, for which the compound was classed as inactive in assay [3], in [4], in [1], in [2] and in [6].
Consider `CC1CC(=O)O1` (stereo not given), for which the outcome in assay [1] and in [2] was inactive.
Take `O=NN1CCCCCC1`: the outcome in [1] and in assay [2] was inactive.
As for `Oc1cc(Cl)c(Cl)cc1Cl`, the AC50 was 75400 nM (active) in assay [7], 36300 nM (active) in [3] and 34200 nM (active) in [4]. For the same compound, the compound was called inactive in [8], in [9], in [1], in assay [2], in [5] and in assay [6].
As for `Cc1ccccc1OP(=O)(Oc1ccccc1C)Oc1ccccc1C`, the AC50 in [3] is 25400 nM (active). For the same compound, the call in [4] and in [6] was inactive.
Turning to `C#C[C@]1(O)CC[C@H]2[C@@H]3CCC4=CC(=O)CC[C@]4(C)[C@H]3CC[C@@]21C`, the outcome in [1] and in [2] was inactive.
As for `Clc1cccc(Cl)c1Cl`, the compound was classed as inactive in assay [3], in [4], in [1], in [2], in [5] and in assay [6].
In the case of `C[As+](C)(C)CC(=O)[O-]`, the outcome in assay [1] and in assay [2] was inactive.
For `OCC(c1ccc(Cl)cc1)c1ccc(Cl)cc1`, the result in [1] and in assay [2] was inactive.
